Among the data in PubChem BioAssay (EPA / NIEHS) are outcome and AC50 values, retold here.

Read-out in experiment [1]: Signal transducer and activator of transcription 3 (Homo sapiens) (UniProt P40763)
The experiment is described as follows: LTEA_HepaRG_STAT3: Life Technologies and Expression Analysis (LTEA) Assay for Signal transducer and activator of transcription (STAT3) using HepaRG (AID 2283529). Particulars: mRNA level, 48 h; actives raise or lower the signal. In a few lines:
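Differentiated HepaRG cells, serum-free induction medium, dosed 48 h in duplicate, 8 half-log concentrations from 100 uM in 0.5% DMSO. STAT3 mRNA by qRT-PCR, normalised to ACTB, GAPDH, POLR2A; bidirectional fit versus DMSO.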

Read-out in experiment [2]: solute carrier (SLCO1B1), SLCO1B1 (gene 10599)
The experiment is described as follows: LTEA_HepaRG_SLCO1B1: Life Technologies and Expression Analysis (LTEA) Assay for solute carrier (SLCO1B1) using HepaRG (AID 2283530). Particulars: mRNA level, 48 h; actives raise or lower the signal. In a few lines: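 SLCO1B1 transcript levels were quantified by TaqMan qRT-PCR using three housekeeping genes for normalization. This followed 48 h chemical exposure (100 uM top, half-log, 8 points, 0.5% DMSO) of HepaRG liver cells, with gain or loss fitted relative to DMSO.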

Read-out in experiment [3]: sulfotransferase 2A1 (SULT2A1), SULT2A1 (gene 6822)
Kind of experiment: LTEA_HepaRG_SULT2A1: Life Technologies and Expression Analysis (LTEA) Assay for sulfotransferase 2A1 (SULT2A1) using HepaRG (AID 2283531). The following applies: mRNA level, 48 h; actives raise or lower the signal. The procedure, abridged: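 Expression change of SULT2A1, by qRT-PCR with three housekeeping-gene normalization, was scored bidirectionally versus DMSO. Cells: differentiated HepaRG, dosed in duplicate for 48 h across 8 points, highest 100 µM, half-log dilution, 0.5% DMSO.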

Read-out in experiment [4]: Transforming Growth Factor (TGFA), TGFA (gene 7039)
Kind of experiment: LTEA_HepaRG_TGFA: Life Technologies and Expression Analysis (LTEA) Assay for Transforming Growth Factor (TGFA) using HepaRG (AID 2283532). Particulars: mRNA level, 48 h; actives raise or lower the signal. The procedure, abridged: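 Differentiated HepaRG cells exposed 48 hours in serum-free induction medium, 0.5% DMSO vehicle, 8-point half-log series from 100 uM, in duplicate. TGFA mRNA by TaqMan qRT-PCR, normalised to ACTB, GAPDH, POLR2A; bidirectional fit versus DMSO.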

Read-out in experiment [5]: Transforming Growth Factor (TGFB1), TGFB1 (gene 7040)
Kind of experiment: LTEA_HepaRG_TGFB1: Life Technologies and Expression Analysis (LTEA) Assay for Transforming Growth Factor (TGFB1) Transporter using HepaRG (AID 2283533). The following applies: mRNA level, 48 h; actives raise or lower the signal. In a few lines: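 TGFB1 transcript measured by qRT-PCR with normalisation to three housekeeping genes (ACTB, GAPDH, POLR2A); human HepaRG line treated in duplicate for 48 hr with an 8-point series topping at 100 uM, 0.5% DMSO vehicle, bidirectionally fitted.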

Read-out in another experiment: TIMP1, TIMP1 (gene 7076)
Kind of experiment: LTEA_HepaRG_TIMP1: Life Technologies and Expression Analysis (LTEA) Assay for TIMP1 using HepaRG (AID 2283534). Particulars: mRNA level, 48 h; actives raise or lower the signal. The procedure, abridged:
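Bidirectional change in TIMP1 transcript versus 0.5% DMSO, measured by TaqMan qRT-PCR with three housekeeping genes for normalization. HepaRG human liver cells dosed 48 h in duplicate, top concentration 100 uM with half-log dilutions.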

Read-out in experiment [6]: Tumor necrosis factor receptor 1 (TNFRSF1A), TNFRSF1A (gene 7132)
The experiment is described as follows: LTEA_HepaRG_TNFRSF1A: Life Technologies and Expression Analysis (LTEA) Assay for Tumor necrosis factor receptor 1 (TNFRSF1A) using HepaRG (AID 2283535). Particulars: mRNA level, 48 h; actives raise or lower the signal. In a few lines:
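mRNA measured by qRT-PCR (TaqMan, Fluidigm arrays) against ACTB/GAPDH/POLR2A housekeepers after 48 h chemical exposure of HepaRG cells. Top concentration 100 uM, half-log 8-point series, duplicates; vehicle 0.5% DMSO, both fit directions.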

Read-out in experiment [7]: Thyroid Hormone Responsive (THRSP), THRSP (gene 7069)
Kind of experiment: LTEA_HepaRG_THRSP: Life Technologies and Expression Analysis (LTEA) Assay for Thyroid Hormone Responsive (THRSP) using HepaRG (AID 2283536). Particulars: mRNA level, 48 h; actives raise or lower the signal. The procedure, abridged:
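Differentiated HepaRG cells treated 48 h in serum-free induction medium with 8 half-log concentrations up to 100 uM (0.5% DMSO), duplicates. THRSP mRNA by TaqMan qRT-PCR normalised to ACTB, GAPDH, POLR2A; bidirectional fit versus DMSO.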

Read-out in experiment [8]: Cellular tumor antigen p53 (Homo sapiens) (UniProt P04637)
The experiment is described as follows: LTEA_HepaRG_TP53: Life Technologies and Expression Analysis (LTEA) Assay for Tumor Protein P53 (TP53) using HepaRG (AID 2283537). The following applies: mRNA level, 48 h; actives raise or lower the signal. The procedure, abridged:
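Read-out is TP53 transcript level by microfluidic qRT-PCR, normalised to three housekeeping genes and fitted bidirectionally against DMSO. Human HepaRG cells received compounds for 48 h, highest concentration 100 uM.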

Read-out in experiment [9]: UDP glucuronosyltransferase (UGT1A1), UGT1A1 (gene 54658)
Kind of experiment: LTEA_HepaRG_UGT1A1: Life Technologies and Expression Analysis (LTEA) Assay for UDP glucuronosyltransferase (UGT1A1) using HepaRG (AID 2283538). The following applies: mRNA level, 48 h; actives raise or lower the signal. The procedure, abridged: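 HepaRG cells, 0.5% DMSO vehicle, 48 h exposure in serum-free induction medium to 8-point half-log series topping at 100 uM, in duplicate. UGT1A1 mRNA by Fluidigm qRT-PCR, normalized to ACTB/GAPDH/POLR2A; bidirectional fit versus DMSO.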

Read-out in experiment [10]: UDP glucuronosyltransferase (UGT1A6), UGT1A6 (gene 54578)
Kind of experiment: LTEA_HepaRG_UGT1A6: Life Technologies and Expression Analysis (LTEA) Assay for UDP glucuronosyltransferase (UGT1A6) using HepaRG (AID 2283539). The following applies: mRNA level, 48 h; actives raise or lower the signal. The procedure, abridged:
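Expression was quantified by TaqMan qRT-PCR on Fluidigm arrays with ACTB/GAPDH/POLR2A normalization and bidirectional fitting against 0.5% DMSO. HepaRG cells (~100,000/well) were treated in duplicate for 48 h at eight half-log concentrations up to 100 uM in serum-free induction medium.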

Read-out in experiment [11]: X-box binding protein 1 (XBP1), XBP1 (gene 7494)
The experiment is described as follows: LTEA_HepaRG_XBP1: Life Technologies and Expression Analysis (LTEA) Assay for X-box binding protein 1 (XBP1) using HepaRG (AID 2283540). The following applies: mRNA level, 48 h; actives raise or lower the signal. The procedure, abridged:
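XBP1 transcript by qRT-PCR (housekeeping-normalized: ACTB, GAPDH, POLR2A) after 48 h chemical treatment of HepaRG cells, 8-point half-log series topping at 100 uM, vehicle 0.5% DMSO. Gain and loss of signal fitted relative to DMSO.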

A short description of experiment [12]: LTEA_HepaRG_LDH_cytotoxicity: Cytotoxicity Assessment in the Life Technologies and Expression Analysis (LTEA) Assay (AID 2283563; active means hit-call score of the fitted dose curve at least 0.9, where 1 is the maximum;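 on AC50: LDH activity released into spent culture medium as a marker of cell death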). In a few lines: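 LDH release into culture medium read after 48 h chemical treatment of HepaRG cells. Duplicate wells, eight-point half-log series topping at 100 uM, 0.5% DMSO vehicle and baseline.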
A short description of experiment [13]: ATG_XTT_Cytotoxicity: Cytotoxicity Assessment in the Attagene TRANS-FACTORIAL HepG2 Assay (AID 2283584; active means hit-call score of the fitted dose curve at least 0.9, where 1 is the maximum). The procedure, abridged: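 Viability endpoint from XTT after 24 h chemical exposure of reporter-transfected human HepG2 liver cells; signal loss fitted relative to DMSO negative control.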
Experiment [14] can be described thus: TOX21_p53_BLA_p2_viability: Viability Assessment in the Tox21 HCT-116 p53 Agonism Beta-lactamase Assay, Phase 2 (AID 2283591; active means hit-call score of the fitted dose curve at least 0.9, where 1 is the maximum;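 further: compound exposure lasted 16 h at 37 °C; actives lower the ATP signal meaning cytotoxicity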). In a few lines:
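HCT116 p53-bla cells, 4000/well, dosed after 5 h plating (217-fold dilution of DMSO stocks) and incubated 16 h at 37C. Viability taken as cellular ATP by CellTiter-Glo luminescence after 30 min RT; signal loss marks cytotoxicity.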

The target in experiment [15] is Cellular tumor antigen p53 (Homo sapiens) (UniProt P04637). Kind of experiment: TOX21_p53_BLA_p2_ratio: Tox21 HCT-116 p53 Agonism Beta-lactamase Assay, Ratio, Phase 2 (AID 2283592; active means hit-call score of the fitted dose curve at least 0.9, where 1 is the maximum). The procedure, abridged:
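Gain-of-signal p53 agonism was scored from the beta-lactamase FRET ratio (460/530 nm, 405 nm excitation) in HCT116 cells treated 16 h at 37C, 5% CO2, with DMSO serving as negative control and baseline.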

A short description of experiment [16]: TOX21_p53_BLA_p3_viability: Viability Assessment in the Tox21 HCT-116 p53 Agonism Beta-lactamase Assay, Phase 3 (AID 2283593; active means hit-call score of the fitted dose curve at least 0.9, where 1 is the maximum;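 further: cells exposed to compound for 16 h before reading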). The procedure, abridged: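 HCT116 cells, 4000/well, dosed 5 h after plating by pin transfer (217-fold dilution from DMSO stock) and incubated 16 h at 37C, 5% CO2. Viability read as ATP luminescence with CellTiter-Glo after 30 min at room temperature.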

In experiment [17] the target is Cellular tumor antigen p53 (Homo sapiens) (UniProt P04637). Kind of experiment: TOX21_p53_BLA_p3_ratio: Tox21 HCT-116 p53 Agonism Beta-lactamase Assay, Ratio, Phase 3 (AID 2283596; active means hit-call score of the fitted dose curve at least 0.9, where 1 is the maximum). In a few lines:
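HCT116 p53-bla cells (4000/well) given compound in DMSO (217-fold dilution) after 5 h, incubated 16 h at 37C. CCF4-AM substrate 2 h at room temperature; 460/530 nm emission ratio, gain fitted against DMSO.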

Experiment [18] can be described thus: TOX21_p53_BLA_p4_viability: Viability Assessment in the Tox21 HCT-116 p53 Agonism Beta-lactamase Assay, Phase 4 (AID 2283597; active means hit-call score of the fitted dose curve at least 0.9, where 1 is the maximum;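 further: hits lower the luminescence signal meaning cytotoxicity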). In a few lines:
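Following a 16 h exposure at 37C, the treated HCT116 wells were first read for the FRET ratio. They were then lysed with CellTiter-Glo, and ATP luminescence was recorded after 30 min at room temperature.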

In experiment [19] the target is Cellular tumor antigen p53 (Homo sapiens) (UniProt P04637). Kind of experiment: TOX21_p53_BLA_p5_ratio: Tox21 HCT-116 p53 Agonism Beta-lactamase Assay, Ratio, Phase 5 (AID 2283599; active means hit-call score of the fitted dose curve at least 0.9, where 1 is the maximum). In a few lines:
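HCT-116 p53-bla cells (4000/well) plated 5 h, dosed with compound (217-fold DMSO dilution) for 16 h at 37 C; CCF4-AM substrate 2 h at room temperature. Activity is the 460/530 nm emission ratio (405 nm excitation), fitted in gain-of-signal direction versus DMSO.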

Each structure is given as a SMILES string. Records with an inconclusive call do not appear. The source made the active and inactive calls. How the source made its calls, unless noted: active means hit-call score of the fitted dose curve at least 0.9, where 1 is the maximum; inactive means score below 0.9.

Sequence of Cellular tumor antigen p53 (Homo sapiens) (P04637 whole entry, looked up): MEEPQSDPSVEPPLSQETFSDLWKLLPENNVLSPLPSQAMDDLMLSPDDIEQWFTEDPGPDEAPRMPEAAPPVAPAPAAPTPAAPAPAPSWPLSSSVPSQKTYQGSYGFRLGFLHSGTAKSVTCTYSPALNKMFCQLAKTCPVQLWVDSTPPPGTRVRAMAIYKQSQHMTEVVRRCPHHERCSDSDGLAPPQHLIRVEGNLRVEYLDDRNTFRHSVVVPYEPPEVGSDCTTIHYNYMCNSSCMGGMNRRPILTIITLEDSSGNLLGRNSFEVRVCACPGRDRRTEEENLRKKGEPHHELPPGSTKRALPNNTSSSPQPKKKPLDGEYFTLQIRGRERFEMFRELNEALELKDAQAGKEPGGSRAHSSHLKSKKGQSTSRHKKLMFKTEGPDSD
Sequence of Signal transducer and activator of transcription 3 (Homo sapiens) (P40763 whole entry, looked up): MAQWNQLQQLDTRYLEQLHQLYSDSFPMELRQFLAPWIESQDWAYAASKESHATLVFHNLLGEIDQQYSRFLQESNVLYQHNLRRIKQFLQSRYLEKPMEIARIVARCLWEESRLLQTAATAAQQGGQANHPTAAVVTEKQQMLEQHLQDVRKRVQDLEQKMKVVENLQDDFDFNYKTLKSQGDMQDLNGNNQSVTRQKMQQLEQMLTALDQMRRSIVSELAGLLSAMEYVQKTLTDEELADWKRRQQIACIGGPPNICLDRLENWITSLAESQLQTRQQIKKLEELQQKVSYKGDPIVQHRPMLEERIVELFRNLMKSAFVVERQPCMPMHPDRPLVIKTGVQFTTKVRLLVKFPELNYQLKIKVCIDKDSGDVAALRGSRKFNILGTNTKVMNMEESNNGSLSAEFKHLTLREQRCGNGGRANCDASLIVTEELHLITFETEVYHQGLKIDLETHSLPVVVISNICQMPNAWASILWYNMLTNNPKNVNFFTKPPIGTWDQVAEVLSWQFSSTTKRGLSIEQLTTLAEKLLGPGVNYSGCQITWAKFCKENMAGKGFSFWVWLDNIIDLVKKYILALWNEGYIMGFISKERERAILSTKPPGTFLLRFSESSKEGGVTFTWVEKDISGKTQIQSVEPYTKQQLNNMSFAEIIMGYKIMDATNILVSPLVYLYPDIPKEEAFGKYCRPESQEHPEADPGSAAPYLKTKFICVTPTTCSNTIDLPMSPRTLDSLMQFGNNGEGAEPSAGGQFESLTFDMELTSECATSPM

As for `O=C(c1ccccc1)c1ccccc1`, the outcome in experiment [1] is “inactive”; in experiment [2] it was “inactive”; in experiment [3] it was “inactive”; in [4], “inactive”; in [5], “inactive”; with TIMP1, TIMP1 (gene 7076), “inactive”. Further, the compound was called inactive in [6], in experiment [7], in experiment [8], in experiment [10], in experiment [11] and in experiment [12]. For the same compound, the call in experiment [13], in experiment [14], in experiment [15], in [16], in experiment [17] and in experiment [18] was inactive. In addition, the result in [19] was inactive. Also, the AC50 in experiment [9] is 4.85 µM (active).
`C=CC(=C)CC/C=C(\C)CCC=C(C)C`: the compound was classed as inactive in experiment [13].
Still for that read-out and setting: the result for `CCOC(=O)c1nc(C(Cl)(Cl)Cl)n(-c2ccc(Cl)cc2Cl)n1` reads “inactive”.
Still for that read-out and setting: the same measure for `O=C1Cc2ccccc2N1c1c(Cl)cccc1Cl`: “inactive”.
Take `C=CC(=O)OCCN(CC)CC`: the compound was classed as inactive in [13].
Same read-out and setting: the same measure for `Cc1ccc(N=Nc2c(O)ccc3ccccc23)c(C)c1`: “inactive”; for `COc1ccc(C#N)cc1`: “inactive”.
`CCCCC(CC)C(=O)O` (configuration not stated): the outcome was “inactive” in experiment [1]; “inactive” in experiment [2]; “inactive” in experiment [3]; “inactive” in experiment [4]; “inactive” in [5]; “inactive” with TIMP1, TIMP1 (gene 7076). Also, the compound was called inactive in experiment [6], in experiment [7], in experiment [9], in experiment [10], in experiment [11] and in [12]. The compound was classed as inactive in [13].
As for `N=C(N)c1ccc(OCCCCCOc2ccc(C(=N)N)cc2)cc1`, the AC50 was 29 µM (active) in [1]; 3.57 µM (active) in [2]; 12.6 µM (active) in experiment [3]; 11 µM (active) in experiment [4]; 69.8 µM (active) in experiment [5]; 43.8 µM (active) in the experiment with TIMP1, TIMP1 (gene 7076). The concentration at half-maximal activity (AC50) was 30.5 µM (active) in [6]; 8.04 µM (active) in [7]; 4.48 µM (active) in experiment [9]; 37.8 µM (active) in experiment [10]; 28.5 µM (active) in [11]; 12 µM (active) in experiment [12]. In addition, in [13], the compound was called inactive.
Regarding `O=C1C=CC(=O)N1c1cccc(N2C(=O)C=CC2=O)c1`, the outcome in experiment [13] was inactive.
As for `CCc1cccc(CC)c1N(COC)C(=O)CS(=O)(=O)O`, the compound was called inactive in experiment [13].
Same read-out and setting: the same measure for `CCO[Si](CCC1CCC2OC2C1)(OCC)OCC` (configuration not stated): “inactive”.
As for `OCC(CO)(CBr)CBr`, the outcome in [1] is “inactive”; in experiment [2] it was “inactive”; in experiment [3], “inactive”; in experiment [4], “inactive”; in experiment [5], “inactive”; in the experiment with TIMP1, TIMP1 (gene 7076) it was “inactive”. Moreover, the call in experiment [6], in experiment [7], in experiment [9], in [10], in [11] and in [12] was inactive.

In general, AC50 refers to the concentration giving half of the maximal activity seen.
